Here are results for 60 compounds from PubChem BioAssay.

Experiment [1] addresses Tumor necrosis factor receptor superfamily member 10B (Homo sapiens) (UniProt O14763). Nature of the experiment: caspase-8 TRAIL sensitization, hit retest, confirmation, cell-based, NB7+caspase-8, with/without TRAIL, luminescence panel (AID 651596). As to conditions: NB7 neuroblastoma + caspase-8, TRAIL sensitization, luminescence viability, with TRAIL, mean of runs, at 10 µM, stronger effect = higher value; in the data active = activity above about 50%; inactive = the rest.

Assay in experiment [2]: as above
The note with it: NB7 neuroblastoma + caspase-8, without TRAIL, luminescence viability, without TRAIL, mean of runs, at 10 µM.

SMILES strings stand for the structures.

Tumor necrosis factor receptor superfamily member 10B (Homo sapiens), sequence (O14763 whole entry, looked up): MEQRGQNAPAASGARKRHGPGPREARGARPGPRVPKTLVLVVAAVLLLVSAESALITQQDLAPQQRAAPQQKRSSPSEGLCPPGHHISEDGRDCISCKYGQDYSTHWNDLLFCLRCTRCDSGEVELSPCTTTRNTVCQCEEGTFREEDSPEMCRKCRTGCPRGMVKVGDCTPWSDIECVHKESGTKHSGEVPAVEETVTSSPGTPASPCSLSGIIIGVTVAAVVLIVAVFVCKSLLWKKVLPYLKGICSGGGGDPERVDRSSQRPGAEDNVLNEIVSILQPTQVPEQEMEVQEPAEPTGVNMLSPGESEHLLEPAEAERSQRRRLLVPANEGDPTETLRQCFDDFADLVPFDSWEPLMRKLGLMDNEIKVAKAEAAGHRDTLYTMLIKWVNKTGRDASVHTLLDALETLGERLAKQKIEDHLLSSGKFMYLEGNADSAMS

With `Cc1ccc(C(=O)COC(=O)c2ccc3c(c2)C(=O)N(c2cccc4ncccc24)C3=O)cc1`, the activity in experiment [1] stood at 54.7%; in experiment [2], 43.5%.

Turning to `Cc1ccc(C(=O)Nc2ccc3c(c2)OCCO3)cc1`, the activity turned out to be 90.4% in experiment [1] and 90.2% in experiment [2].

As for `O=C(NCc1ccccc1)c1c(Cl)nc(Cl)c(Cl)c1Cl`, the results for the activity in experiment [1] and in experiment [2] were 99.8% and 99.9%, respectively.

In the case of `COc1ccccc1NC(=O)Nc1ccc2c(c1)nc(C)n2C`, the values for the activity in experiment [1] and in experiment [2] were 77% and 73.8%, respectively.

For the compound `Cc1[nH]cnc1C(=O)N/N=C/c1c(Cl)cccc1Cl`, the activity in experiment [1] amounted to 58.7%; in experiment [2], 57.6%.

For the compound `CCN(CC)C(=O)c1nn(-c2ccccc2)c2c1C1CCC2(C)C1(C)C` (stereo not given), the results for the activity in experiment [1] and in experiment [2] were 15.1% and 8.65%, respectively.

Consider `CCc1ccc(NC(=O)c2cnn3ccccc23)cc1`, for which the activity worked out at 59.4% in experiment [1] and 58.6% in experiment [2].

As for `CC1(C)N=C(N)N=C(N)N1c1cccc(CC(=O)Nc2ccccc2)c1`, the figures for the activity in experiment [1] and in experiment [2] were 77.8% and 85.3%, respectively.

For `CN(c1ccccc1)S(=O)(=O)c1ccc(NC(=O)c2nc(S(C)(=O)=O)ncc2Cl)cc1`, the activity is 80.7% in experiment [1] and 99.3% in experiment [2].

For the compound `FC(F)(F)c1cccc(Sc2nc(-c3ccccc3)nnc2C(F)(F)F)c1`, the activity was 42.5% in experiment [1] and 60.4% in experiment [2].

Regarding `CNc1nc(N/N=C/c2cc([N+](=O)[O-])ccc2F)nc(Nc2ccccc2)n1`, the activity in experiment [1] is 71.5%; in experiment [2], 86.5%.

Take `O=C(CC1SC(=Nc2ccccc2F)N(CCN2CCOCC2)C1=O)Nc1ccc(F)cc1F` (stereo not given): the activity in experiment [1] is -3.85%; in experiment [2] it was -7.28%.

For `Cc1cc(-c2nc3cc(F)ccc3s2)ccc1N`, the activity in experiment [1] was determined as 74.5%; in experiment [2], 68.6%.

As to `Cc1ccc(C(=O)Nc2ccc(Cl)cc2C)c(Cl)c1`, the figures for the activity in experiment [1] and in experiment [2] were 56.7% and 39.9%, respectively.

`Cc1ccc(-c2cc3onc(-c4ccccc4)c3c(=O)n2C)cc1`: the activity in experiment [1] came out at 75%; in experiment [2], 72.3%.

Turning to `Cc1ccc2nc(NC(=S)NC(=O)c3cccs3)sc2c1`, the figures for the activity in experiment [1] and in experiment [2] were 82.5% and 74.8%, respectively.

Consider `COc1ccc(C(=O)NC(=O)Nc2cc(C)ccn2)cc1`, for which the activity in experiment [1] turned out to be 95.3%; in experiment [2] it was 95.4%.

With `CN(Cc1ccccc1)C(=O)c1ccc(Nc2nc(C(N)Cc3ccc(C(F)(F)F)cc3)cs2)nc1` (stereo not given), the activity in experiment [1] worked out at 93%; in experiment [2], 98.2%.

For `COc1ccc(-c2cn3ccccc3n2)cc1`, the activity in experiment [1] is 88%; in experiment [2], 87.1%.

In the case of `O=C(NOCc1ccccc1)c1ccc(Cl)cc1Cl`, the figures for the activity in experiment [1] and in experiment [2] were 62.6% and 55.5%, respectively.

For `CCCCCCCCCCCC1N=C(N)NC(CCCO)=C1C(=O)OC` (stereo not given), the activity was determined as 16.3% in experiment [1] and 18.3% in experiment [2].

With `CCc1ccc(OCc2nc(-c3ccccn3)no2)c(Br)c1`, the activity in experiment [1] was 50%; in experiment [2], 46.4%.

On to `COc1ccc(C(=O)Nc2ccccc2C(N)=O)cc1`, for which the activity in experiment [1] stood at 56.5%; in experiment [2], 56.2%.

As to `CCc1cc2c(COC(=O)c3cc(S(=O)(=O)N4CCOCC4)ccc3F)cc(=O)oc2cc1O`, the values for the activity in experiment [1] and in experiment [2] were 77.3% and 82.5%, respectively.

In the case of `CCOc1ccc(Nc2nc(N)nc(CCl)n2)cc1`, the activity in experiment [1] was determined as 99.5%; in experiment [2] it was 99.3%.

As for `N/C(=N\OC(=O)c1ccccc1Cl)c1cccnc1`, the figures for the activity in experiment [1] and in experiment [2] were 67.2% and 70.6%, respectively.

On to `COc1cccc(Cn2c(NCc3cccnc3)nc3c2c(=O)n(C)c(=O)n3C)c1`, for which the activity in experiment [1] came to 79.5%; in experiment [2] it was 84.7%.

`CCN(CC)c1ccc(/C=N/NC(=O)c2ccccn2)cc1`: the figures for the activity in experiment [1] and in experiment [2] were 57.3% and 45.4%, respectively.

Consider `Cc1cc(C)n2nc(C(=O)Nc3ccc4c(c3)OCCO4)nc2n1`, for which the activity stood at 45% in experiment [1] and 47.2% in experiment [2].

With `C=CCN=c1scc(-c2ccccc2)n1/N=C/c1ccccn1`, the activity in experiment [1] worked out at 37.6%; in experiment [2], 24.8%.

Turning to `CCOC(=O)/C(=C/c1ccc(OC(F)F)cc1)C1=Nn2c(nnc2-c2ccc(Cl)cc2)SC1`, the activity in experiment [1] was determined as 98.8%; in experiment [2], 97.1%.

Take `Cc1ccc2nc(NC(=O)c3cccs3)sc2c1`: the results for the activity in experiment [1] and in experiment [2] were 72.1% and 71.2%, respectively.

As for `NC(Cc1ccc(Cl)cc1)c1csc(NC(=O)NCC2CCCCC2)n1` (stereo not given), the results for the activity in experiment [1] and in experiment [2] were 58.4% and 88.1%, respectively.

Regarding `O=C1CCCCC(=O)[C@H](OC(=O)c2ccccc2)C[C@H](c2ccccc2)O1`, the results for the activity in experiment [1] and in experiment [2] were 2.17% and 2.2%, respectively.

With `Nc1ccccc1C=C1Cc2ccccc2C1=O`, the activity in experiment [1] worked out at 58.5%; in experiment [2] it was 50%.

With `COc1cc(C2Nc3ccccc3C(=O)N2c2ccc3c(c2)OCCO3)ccc1OCC(C)C` (stereo not given), the values for the activity in experiment [1] and in experiment [2] were 64.9% and 63.5%, respectively.

Consider `CCOC(=O)c1ccc(NC(=O)c2ccc(C)c(S(=O)(=O)N3CCOCC3)c2)cc1`, for which the activity in experiment [1] was 79.3%; in experiment [2], 69.1%.

For `Clc1nc2ccccc2cc1/C=N/Nc1nc2ccccc2[nH]1`, the activity in experiment [1] was 86.2%; in experiment [2], 81.5%.

With `O=C(COc1cc(F)ccc1[N+](=O)[O-])Nc1cc(S(=O)(=O)N2CCCC2)ccc1Cl`, the activity worked out at 26.4% in experiment [1] and 2.77% in experiment [2].

On to `Cc1nc(-c2ccc(C(=O)Nc3ccccc3F)cc2)cs1`, for which the activity in experiment [1] came to 81.9%; in experiment [2] it was 84.3%.

`Cc1cccc(-c2noc(-c3ccc4c(c3)OCO4)n2)c1`: the activity turned out to be 64.6% in experiment [1] and 60.1% in experiment [2].

Turning to `COc1ccc(C(=O)Nc2ccccc2C(=O)N/N=C/c2ccccn2)cc1OC`, the activity turned out to be 80.7% in experiment [1] and 59.5% in experiment [2].

In the case of `O=C(Nc1ccc(Cl)cc1)/C(=C/c1cccc(O)c1)c1nc2ccccc2s1`, the values for the activity in experiment [1] and in experiment [2] were 95.7% and 98.1%, respectively.

Consider `Cn1c(-c2ccccc2F)cc2onc(-c3ccccc3)c2c1=O`, for which the activity in experiment [1] worked out at 63%; in experiment [2], 65.1%.

`CCCNC(=O)c1oc2ccc3c(c2c1C)C(=O)CC(C)(C)O3`: the activity was 66.1% in experiment [1] and 68.4% in experiment [2].

For the compound `CC(=O)CSc1nc2cc3c(cc2cc1C#N)OCCO3`, the activity in experiment [1] is 49.6%; in experiment [2], 35.5%.

For `CCc1c(C)[nH]c2c(C)cccc2c1=O`, the activity in experiment [1] worked out at 56.4%; in experiment [2], 64.3%.

On to `Nc1ccc(-c2ncc(-c3ccccc3)o2)cc1`, for which the activity in experiment [1] came out at 28.2%; in experiment [2], 29.8%.

Take `COC(=O)c1cc(OCC(=O)Nc2ccc3c(c2)CCC3)cc(C(=O)OC)c1`: the activity was -14.7% in experiment [1] and -57.5% in experiment [2].

Turning to `COc1ccc2oc(C(=O)N3CCc4ccccc43)c(C)c2c1`, the activity worked out at 82.7% in experiment [1] and 82.4% in experiment [2].

Take `CN(C)c1ccc(-c2nc3ccccc3c(=O)[nH]2)cc1`: the activity came to 91.9% in experiment [1] and 92.5% in experiment [2].

For `O=C(N/N=C/c1ccc[nH]1)c1ccc(COc2cccc3cccnc23)cc1`, the activity in experiment [1] is 71.5%; in experiment [2], 90.3%.

`NC(=O)c1ccsc1NC(=O)c1ccc(N2CCCC2=O)cc1`: the activity in experiment [1] turned out to be 87.3%; in experiment [2], 85.7%.

As to `Cc1cccc2sc(NNC(=O)c3ccc(S(=O)(=O)N4CCCC(C)C4)cc3)nc12` (stereo not given), the activity in experiment [1] was determined as 51.8%; in experiment [2], 42.3%.

Consider `Cc1cccc(NC(=S)NNC(=O)c2ccc3c(c2)OCO3)c1`, for which the activity in experiment [1] came to 39.1%; in experiment [2], 49.8%.

On to `O=C(CN(Cc1ccccc1)C(=O)CCl)c1cccc(Br)c1`, for which the activity was 99.3% in experiment [1] and 93.5% in experiment [2].

With `Nc1nc(N)c2cc(S(=O)(=O)c3ccc4ccccc4c3)ccc2n1`, the activity was 64.9% in experiment [1] and 72.5% in experiment [2].

For `CC1(C)N=C(N)N=C(N)N1c1ccc(OCC(=O)Nc2ccccc2)c(Cl)c1`, the values for the activity in experiment [1] and in experiment [2] were 78.5% and 82.3%, respectively.

For the compound `COc1ccc(-c2nc3ccccc3c(=O)[nH]2)cc1`, the figures for the activity in experiment [1] and in experiment [2] were 73.8% and 77.5%, respectively.

Take `COc1cccc(C=Cc2nccc3ccccc23)c1OC`: the activity in experiment [1] was found to be 69.2%; in experiment [2], 67.1%.
